In PubChem BioAssay AID1159580 (chemical genetic matrix, 2015):
Among all 5,500 compounds or so, about 2,000 (36%) were called active. Another 18% or so got no clear call; they are omitted. Rule as the data show it: active = normalized growth mostly below about 0.91 (no sharp cut-off); inconclusive = no clear call, values can overlap the other calls; inactive = mostly above about 0.92. Some of the results follow.

Assay: chemical genetic growth profiling, strain panel (AID 1159580);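 also: tested at 20 µM; growth read once vehicle control cultures reached saturation at 30 °C; 1 = growth at the plate median or of vehicle wells; lower values mean less growth of the strain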
Conditions: S. cerevisiae deletion strains, growth OD
[1] = locus YAL021C, strain ccr4, stronger effect = lower value
[2] = locus YAL026C, strain drs2, stronger effect = lower value
[3] = locus YAL030W, strain snc1, stronger effect = lower value
[4] = locus YBL061C, strain skt5, stronger effect = lower value
[5] = locus YBR009C, strain hhf1, stronger effect = lower value
[6] = locus YBR023C, strain chs3, stronger effect = lower value
[7] = locus YBR231C, strain swc5, stronger effect = lower value
[8] = locus YBR279W, strain paf1, stronger effect = lower value
[9] = locus YCL011C, strain gbp2, stronger effect = lower value
[10] = locus YCL016C, strain dcc1, stronger effect = lower value
[11] = locus YCL069W, strain vba3, stronger effect = lower value
[12] = locus YCR088W, strain abp1, stronger effect = lower value
[13] = locus YDL005C, strain med2, stronger effect = lower value
[14] = locus YDL040C, strain nat1, stronger effect = lower value
[15] = locus YDR001C, strain nth1, stronger effect = lower value
[16] = locus YDR069C, strain doa4, stronger effect = lower value
[17] = locus YDR137W, strain rgp1, stronger effect = lower value
[18] = locus YDR159W, strain sac3, stronger effect = lower value
[19] = locus YDR297W, strain sur2, stronger effect = lower value
[20] = locus YDR334W, strain swr1, stronger effect = lower value
[21] = locus YDR335W, strain msn5, stronger effect = lower value
[22] = locus YDR392W, strain spt3, stronger effect = lower value
[23] = locus YEL003W, strain gim4, stronger effect = lower value
[24] = locus YEL037C, strain rad23, stronger effect = lower value
[25] = locus YEL061C, strain CIN8 (second series), stronger effect = lower value
[26] = locus YER015W, strain faa2, stronger effect = lower value
[27] = locus YER016W, strain bim1, stronger effect = lower value
[28] = locus YER111C, strain swi4, stronger effect = lower value
[29] = locus YER155C, strain BEM2 (second series), stronger effect = lower value
[30] = locus YFR010W, strain ubp6, stronger effect = lower value
[31] = locus YGL167C, strain pmr1, stronger effect = lower value
[32] = locus YGL173C, strain kem1, stronger effect = lower value
[33] = locus YGL227W, strain vid30, stronger effect = lower value
[34] = locus YGL240W, strain doc1, stronger effect = lower value
[35] = locus YGL253W, strain hxk2, stronger effect = lower value
[36] = locus YHR013C, strain ard1, stronger effect = lower value
[37] = locus YHR027C, strain rpn1, stronger effect = lower value
[38] = locus YHR030C, strain SLT2, stronger effect = lower value
[39] = locus YHR079C, strain IRE1, stronger effect = lower value
[40] = locus YHR142W, strain chs7, stronger effect = lower value
[41] = locus YJL092W, strain hpr5, stronger effect = lower value
[42] = locus YJL095W, strain BCK1 (second series), stronger effect = lower value
[43] = locus YJL095W, strain BCK1, stronger effect = lower value
[44] = locus YJL115W, strain asf1, stronger effect = lower value
[45] = locus YJL129C, strain trk1, stronger effect = lower value
[46] = locus YJL154C, strain vps35, stronger effect = lower value
[47] = locus YJL164C, strain tpk1, stronger effect = lower value
[48] = locus YJL166W, strain qcr8, stronger effect = lower value
[49] = locus YJR066W, strain TOR1, stronger effect = lower value
[50] = locus YKL160W, strain elf1, stronger effect = lower value
[51] = locus YKR026C, strain gcn3, stronger effect = lower value
[52] = locus YKR091W, strain srl3, stronger effect = lower value
[53] = locus YLL001W, strain dnm1, stronger effect = lower value
[54] = locus YLL026W, stronger effect = lower value
[55] = locus YLL041C, strain sdh2, stronger effect = lower value
[56] = locus YLR027C, strain aat2, stronger effect = lower value
[57] = locus YLR113W, strain HOG1, stronger effect = lower value
[58] = locus YLR221C, strain rsa3, stronger effect = lower value
[59] = locus YLR258W, strain gsy2, stronger effect = lower value
[60] = locus YLR262C, strain YPT6 (second series), stronger effect = lower value
[61] = locus YLR320W, strain mms22, stronger effect = lower value
[62] = locus YLR342W, strain FKS1, stronger effect = lower value
[63] = locus YLR357W, strain rsc2, stronger effect = lower value
[64] = locus YLR370C, strain arc18, stronger effect = lower value
[65] = locus YLR384C, strain iki3, stronger effect = lower value
[66] = locus YML120C, strain ndi1, stronger effect = lower value
[67] = locus YMR058W, strain fet3, stronger effect = lower value
[68] = locus YMR125W, strain sto1, stronger effect = lower value
[69] = locus YMR129W, stronger effect = lower value
[70] = locus YMR205C, strain PFK2, stronger effect = lower value
[71] = locus YMR231W, strain pep5, stronger effect = lower value
[72] = locus YNL071W, strain lat1, stronger effect = lower value
[73] = locus YNL183C, strain NPR1, stronger effect = lower value
[74] = locus YNL209W, strain ssb2, stronger effect = lower value
[75] = locus YNL248C, strain rpa49, stronger effect = lower value
[76] = locus YNL322C, strain KRE1 (second series), stronger effect = lower value
[77] = locus YNR049C, strain mso1, stronger effect = lower value
[78] = locus YOR001W, strain rrp6, stronger effect = lower value
[79] = locus YOR070C, strain gyp1, stronger effect = lower value
[80] = locus YOR080W, strain dia2, stronger effect = lower value
[81] = locus YOR083W, strain WHI5, stronger effect = lower value
[82] = locus YOR106W, strain vam3, stronger effect = lower value
[83] = locus YOR231W, strain MKK1, stronger effect = lower value
[84] = locus YOR265W, strain rbl2, stronger effect = lower value
[85] = locus YOR270C, strain vph1, stronger effect = lower value
[86] = locus YOR290C, strain snf2, stronger effect = lower value
[87] = locus YPL051W, strain arl3, stronger effect = lower value
[88] = locus YPL078C, strain atp4, stronger effect = lower value
[89] = locus YPL106C, strain sse1, stronger effect = lower value
[90] = locus YPL240C, strain hsp82, stronger effect = lower value
[91] = locus YPL256C, strain CLN2, stronger effect = lower value

Measured: normalized growth

COc1cccc2c1C(=O)c1c(O)c3c(c(O)c1C2=O)C[C@@](O)(C(C)=O)C[C@@H]3O[C@H]1C[C@H](N)[C@H](O)[C@H](C)O1
active: [1] 0.872 | [5] 0.894 | [18] 0.836 | [26] 0.914 | [29] 0.802 | [34] 0.621 | [35] 0.907 | [44] 0.885 | [45] 0.53 | [48] 0.827 | [61] 0.727 | [70] 0.873 | [72] 0.848 | [75] 0.706 | [88] 0.891
inactive: [2] 0.959 | [3] 0.946 | [4] 0.953 | [6] 0.953 | [7] 0.913 | [8] 0.968 | [9] 0.969 | [10] 1 | [11] 0.966 | [12] 0.981 | [13] 0.962 | [14] 0.941 | [15] 0.958 | [16] 0.922 | [17] 0.956 | locus YDR195W, strain ref2 0.983 | [19] 0.967 | [20] 0.903 | [21] 0.987 | [22] 0.976 | [23] 0.989 | [24] 0.974 | [25] 0.951 | [27] 0.993 | [28] 0.991 | [30] 0.91 | [31] 0.986 | [32] 0.97 | [33] 0.941 | [36] 0.933 | [37] 0.94 | [38] 0.994 | [39] 0.989 | [40] 0.956 | [41] 0.975 | [42] 0.977 | [43] 1.01 | [46] 0.957 | [47] 0.97 | [49] 0.954 | [50] 0.963 | [51] 0.971 | [52] 0.971 | [53] 0.981 | [54] 0.986 | [55] 0.971 | [56] 0.976 | [57] 1.01 | [58] 0.977 | [59] 0.991 | [60] 0.919 | [62] 0.967 | [63] 0.917 | [64] 0.97 | [65] 0.966 | [66] 0.959 | [67] 0.922 | [68] 0.966 | [69] 0.978 | [71] 0.968 | [73] 0.971 | [74] 0.945 | [76] 0.975 | [77] 0.965 | [78] 0.96 | [79] 0.977 | [80] 0.951 | [81] 0.972 | [82] 0.911 | [83] 1.01 | [84] 0.949 | [85] 0.919 | [86] 0.995 | [87] 0.958 | [89] 1.1 | [90] 0.98 | [91] 0.987

CC(=O)[C@]1(O)Cc2c(O)c3c(c(O)c2[C@@H](O[C@H]2C[C@H](N)[C@H](O)[C@H](C)O2)C1)C(=O)c1ccccc1C3=O
active: locus YAL040C, strain CLN3, stronger effect = lower value 0.208 | locus YCL061C, strain MRC1 (second series), stronger effect = lower value 0.0781 | locus YDR150W, strain NUM1, stronger effect = lower value 0.0885 | locus YDR363W, strain ESC2, stronger effect = lower value 0.478 | locus YER002W, strain NOP16, stronger effect = lower value 0.193 | locus YGR229C, strain SMI1, stronger effect = lower value 0.0661 | locus YJR075W, strain HOC1, stronger effect = lower value 0.0942 | locus YMR263W, strain SAP30, stronger effect = lower value 0.785 | locus YNL128W, strain TEP1, stronger effect = lower value 0.18 | locus YNL153C, strain GIM3, stronger effect = lower value 0.59 | locus YNL175C, strain NOP13, stronger effect = lower value 0.178 | locus YNL197C, strain WHI3, stronger effect = lower value 0.183 | locus YNL224C, strain SQS1, stronger effect = lower value 0.165 | locus YOR083W, strain WHI5 (second series), stronger effect = lower value 0.178 | locus YPL055C, strain LGE1, stronger effect = lower value 0.0958 | locus YPL241C, strain CIN2, stronger effect = lower value 0.0639

COc1cccc2c1C(=O)c1c(O)c3c(c(O)c1C2=O)C[C@@](O)(C(=O)CO)C[C@@H]3O[C@H]1C[C@H](N)[C@@H](O)[C@H](C)O1
active: [1] 0.648 | [2] 0.894 | [3] 0.891 | [4] 0.888 | [5] 0.552 | [6] 0.894 | [7] 0.692 | [9] 0.845 | [10] 0.753 | locus YCL061C, strain MRC1, stronger effect = lower value 0.897 | [16] 0.848 | [17] 0.846 | [18] 0.501 | [19] 0.906 | [20] 0.78 | [26] 0.801 | [27] 0.862 | [29] 0.595 | [30] 0.867 | [33] 0.889 | [34] 0.488 | [35] 0.576 | [36] 0.635 | [37] 0.854 | [40] 0.84 | [41] 0.855 | [42] 0.913 | [44] 0.682 | [45] 0.337 | [47] 0.737 | [48] 0.59 | [50] 0.75 | [53] 0.875 | [54] 0.851 | [55] 0.918 | [56] 0.821 | [58] 0.759 | [59] 0.834 | [60] 0.826 | [61] 0.312 | [62] 0.873 | [63] 0.785 | [66] 0.794 | [67] 0.806 | [68] 0.825 | [70] 0.634 | [72] 0.689 | [74] 0.899 | [75] 0.177 | [78] 0.875 | [79] 0.863 | [80] 0.89 | [81] 0.804 | [82] 0.682 | [84] 0.879 | [85] 0.766 | [86] 0.78 | [87] 0.8 | [88] 0.785 | [89] 1.2 [resistant] | [90] 0.926
inactive: locus YBR171W, strain sec66, stronger effect = lower value 0.985 | [8] 0.958 | [11] 0.965 | [12] 0.953 | [13] 0.951 | [14] 0.947 | [15] 0.937 | locus YDR195W, strain ref2 1.09 | [21] 0.928 | [22] 0.906 | [23] 0.955 | [24] 0.991 | [25] 0.982 | [28] 0.988 | [31] 0.969 | [32] 0.997 | [38] 1.01 | [39] 0.994 | [43] 0.958 | [46] 0.952 | locus YJL187C, strain SWE1, stronger effect = lower value 0.93 | [49] 0.948 | [51] 0.926 | [52] 0.943 | [57] 0.91 | [64] 0.96 | [65] 0.977 | [69] 0.963 | [71] 0.967 | [73] 0.935 | [76] 0.943 | [77] 0.937 | [83] 0.997 | [91] 0.981
